Test results: PubChem BioAssay
Several values for one entry are separate records, joined by “and”; a condition that tells them apart may be missing. Equal values may be shown once. Inconclusive results are not listed. Activity calls are given as the source filed them.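 The calls were made as follows, unless noted: active = normalized viability below 100% at a tested concentration; inactive = the rest.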

What was measured:
[1] = circadian clock period modulators, cell-based, LOPAC library, luminescence reporter (AID 2774; call rule not given here;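 also: values are relative to mean of DMSO wells on each plate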); conditions: circadian reporter cells, at 7 µM, actives lie on both sides
[2] = tested on: Hepatitis C virus NS3 helicase; experiment: HCV NS3 helicase inhibitors, primary screen, biochemical, fluorescence polarization, LOPAC1280 library (AID 687035; in the data active = inhibition above about 37%); conditions: Purified HCV NS3 helicase, Cy5-dT15 ssDNA binding fluorescence polarization; stronger effect = higher value; concentration not given here
[3] = Cy5 fluorescence quenching or enhancement artefacts, artefact control for HCV NS3 helicase inhibitor project, biochemical, LOPAC1280 (AID 687037; call rule not given here); conditions: Cy5-DNA-NS3h complex fluorescence interference counterscreen
[4] = tested on: Aerobactin synthetase IucA (Klebsiella pneumoniae); experiment: IucA aerobactin synthetase inhibitors, biochemical, Tocris library, absorbance (AID 1345561; call rule not given here;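 also: 100% = enzyme without compound and 0% = no enzyme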); conditions: purified IucA enzyme assay, absorbance (OD) read-out; stronger effect = lower value;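 tested at 8 µM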
[5] = sensitizers of A549 cells to miR-34 induction, primary screen, imaging, A549 dox-inducible miR-34, nuclei and caspase counts (AID 1347080;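 active = compounds whose cell count with miR-34 switched on is under 0.7 times the count with it off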); conditions: A549 miR-34 inducible, Hoechst nuclei count, 48 h
[6] = modifiers of HSF1 nuclear foci, imaging, Selleck Cancer Library (AID 1347162; in the data active = plate-normalised HSF1 focus index below about 0.46); conditions: human cells, at 10 µM; SSMD: measured here: HSF1 foci SSMD mean; cell count: measured here: cell number; plate-normalised HSF1 focus index: stronger effect = lower value
[7] = phospholipid biosynthesis inhibitors in animal cells, primary screen, cell-based, LOPAC library, screen 4 (AID 1347384; call rule not given here); conditions: phospholipid biosynthesis inhibition screen, at 10 µM
[8] = viability rescue of complex I mutant cybrids, primary screen, cell-based, galactose medium, ATP luminescence (AID 1645843;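 active = z-score of at least 1.8 in each of two replicates, scored against plate mean and spread of sample wells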;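 also: positive z means more ATP and so rescue of galactose-driven cybrid death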); conditions: complex I mutant cybrid cells, 72 h, stronger effect = higher value
[9] = SU-DIPG-XXV glioma cell viability, MIPE5.0 library, qHTS (AID 1347068; cut-off not given, nearly all actives have IC50 up to about 30 µM)
[10] = growth inhibition of DIPG glioma cells, dose response, cell-based, SU-DIPG-XIII, MIPE4.0, CellTiter-Glo, qHTS (AID 1347061; cut-off not given, nearly all actives have AC50 up to about 37 µM;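 also: cells exposed to compound for 48 hours before readout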); conditions: SU-DIPG-XIII viability, CellTiter-Glo ATP luminescence
[11] = growth inhibition of DIPG glioma cells, dose response, cell-based, JHH-DIPG-1, MIPE4.0, CellTiter-Glo, qHTS (AID 1347062; cut-off not given, nearly all actives have AC50 up to about 27 µM;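 as to AC50: cells exposed to compound for two days before readout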); conditions: JHH-DIPG-1 viability, CellTiter-Glo ATP luminescence
[12] = ovarian cancer cell viability with rucaparib, profiling panel, oncology-focused library, rucaparib conditional (AID 1508598); conditions: patient-derived ovarian cancer cells, CellTiter-Glo viability, 144 h, stronger effect = lower value
[13] = liver-stage malaria parasite growth inhibition, primary screen, cell-based, HepG2, luciferase luminescence, HepG2 viability (AID 624349; in the data active = parasite load remaining mostly below about 12%, no sharp cut-off; inactive = mostly above about 10%;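 also: 100% = mean of DMSO negative control wells on the same plate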); conditions: P. berghei liver stage in HepG2, luciferase luminescence, concentration not given here; parasite load remaining: stronger effect = lower value; viability: measured here: HepG2 viability without parasites
[14] = hESC survival regulators, cell-based (AID 493140; call rule not given here;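 also: cells exposed to compounds for four days before counting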); conditions: human embryonic stem cell survival screen; stronger effect = higher value
[15] = inhibitors of Cryptococcus chitosan production, flow cytometry, Cibacron Brilliant Red staining (AID 1347148; call rule not given here;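 also: compound exposure lasted three days at 37 degrees C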); conditions: Cryptococcus neoformans chitosan, stronger effect = lower value; at 10 µM unless noted
[16] = survival rescue of mitochondrial mutant cells in low glucose, primary screen, MELAS cybrids, Rieske KO mouse fibroblasts, CellTiter-Glo (AID 1508586;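 active = mean z-score across replicates of 1.96 or higher in either the MELAS or the Rieske mutant cell line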;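 also: z relative to plate mean and SD of compound and empty wells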)
[17] = stronger effect = lower value, cell number ratio, induced over uninduced
[18] = measured here: relative caspase fold change +Dox/-Dox
[19] = measured here: total cells with miR-34 induction, stronger effect = lower value
[20] = measured here: total cells without miR-34 induction
[21] = at 0.000305 µM, OCI-C5x cells, with rucaparib 10 µM, 100% = cells with rucaparib alone
[22] = at 0.000305 µM, OCI-C5x cells, without rucaparib
[23] = at 0.000305 µM, OCI-P5x cells, with rucaparib 20 µM, 100% = cells with rucaparib alone
[24] = at 0.000305 µM, OCI-P5x cells, without rucaparib
[25] = at 0.00122 µM, OCI-C5x cells, with rucaparib 10 µM, 100% = cells with rucaparib alone
[26] = at 0.00122 µM, OCI-C5x cells, without rucaparib
[27] = at 0.00122 µM, OCI-P5x cells, with rucaparib 20 µM, 100% = cells with rucaparib alone
[28] = at 0.00122 µM, OCI-P5x cells, without rucaparib
[29] = at 0.00488 µM, OCI-C5x cells, with rucaparib 10 µM, 100% = cells with rucaparib alone
[30] = at 0.00488 µM, OCI-C5x cells, without rucaparib
[31] = at 0.00488 µM, OCI-P5x cells, with rucaparib 20 µM, 100% = cells with rucaparib alone
[32] = at 0.00488 µM, OCI-P5x cells, without rucaparib
[33] = at 0.0195 µM, OCI-C5x cells, with rucaparib 10 µM, 100% = cells with rucaparib alone
[34] = at 0.0195 µM, OCI-C5x cells, without rucaparib
[35] = at 0.0195 µM, OCI-P5x cells, with rucaparib 20 µM, 100% = cells with rucaparib alone
[36] = at 0.0195 µM, OCI-P5x cells, without rucaparib
[37] = at 0.0781 µM, OCI-C5x cells, with rucaparib 10 µM, 100% = cells with rucaparib alone
[38] = at 0.0781 µM, OCI-C5x cells, without rucaparib
[39] = at 0.0781 µM, OCI-P5x cells, with rucaparib 20 µM, 100% = cells with rucaparib alone
[40] = at 0.0781 µM, OCI-P5x cells, without rucaparib
[41] = at 0.313 µM, OCI-C5x cells, with rucaparib 10 µM, 100% = cells with rucaparib alone
[42] = at 0.313 µM, OCI-C5x cells, without rucaparib
[43] = at 0.313 µM, OCI-P5x cells, with rucaparib 20 µM, 100% = cells with rucaparib alone
[44] = at 0.313 µM, OCI-P5x cells, without rucaparib
[45] = at 1.25 µM, OCI-C5x cells, with rucaparib 10 µM, 100% = cells with rucaparib alone
[46] = at 1.25 µM, OCI-C5x cells, without rucaparib
[47] = at 1.25 µM, OCI-P5x cells, with rucaparib 20 µM, 100% = cells with rucaparib alone
[48] = at 1.25 µM, OCI-P5x cells, without rucaparib
[49] = at 5 µM, OCI-C5x cells, with rucaparib 10 µM, 100% = cells with rucaparib alone
[50] = at 5 µM, OCI-C5x cells, without rucaparib
[51] = at 5 µM, OCI-P5x cells, with rucaparib 20 µM, 100% = cells with rucaparib alone
[52] = at 5 µM, OCI-P5x cells, without rucaparib

COc1cc2c(cc1O)CC[C@@H]1[C@@H]2CC[C@]2(C)[C@@H](O)CC[C@@H]12
1.78: SSMD [6]
2270 and 1440: cell count [5, 20]
7300: cell count [6]
0.815 and 0.616: fold change [5, 18]
active: period change [1] -1.4 h
inactive: inhibition [2] -1% | fluorescence ratio (interference) [3] 1 | remaining activity [4] 112% | fold change [5, 17] 1.15 and 1.13 | plate-normalised HSF1 focus index [6] 1.07 | outcome [7] | z-score [8] 0.06 and 0.18
2600 and 1620: cell count [5, 19]

C=CCc1cccc(/C=N/NC(=O)CN2CCN(Cc3ccccc3)CC2)c1O
inactive: remaining activity [4] 83.1% | fold change [5, 17] 1.09 and 0.918 and 0.982 | plate-normalised HSF1 focus index [6] 1.19 | outcome [7] | z-score [8] -1.15 and -0.59
2740 and 4710 and 3900: cell count [5, 20]
3.11: SSMD [6]
7490: cell count [6]
0.357 and 1.59 and 1.69: fold change [5, 18]
2970 and 4320 and 3830: cell count [5, 19]

C[C@H](NC(=O)c1sccc1OCc1ccc(Cl)cc1)c1ccccc1
1.01: fold change [5, 18]
3970: cell count [5, 20]
inactive: remaining activity [4] 124% | outcome [9] | fold change [5, 17] 1.09 | z-score [8] -1.04
4320: cell count [5, 19]

C[C@H](NC(=O)Cc1cc(F)cc(F)c1)C(=O)N[C@H](C(=O)OC(C)(C)C)c1ccccc1
active: viability [12, 44] 99% | viability [12, 47] 84.1% | viability [12, 48] 85.6% | viability [12, 51] 75.1% | viability [12, 52] 78.3%
inactive: remaining activity [4] 99.3% | outcome [10] | outcome [11] | fold change [5, 17] 0.918 | plate-normalised HSF1 focus index [6] 1.11 | viability [12, 21] 103% | viability [12, 22] 116% | viability [12, 23] 110% | viability [12, 24] 111% | viability [12, 25] 103% | viability [12, 26] 117% | viability [12, 27] 109% | viability [12, 28] 107% | viability [12, 29] 108% | viability [12, 30] 126% | viability [12, 31] 106% | viability [12, 32] 111% | viability [12, 33] 103% | viability [12, 34] 119% | viability [12, 35] 110% | viability [12, 36] 102% | viability [12, 37] 115% | viability [12, 38] 117% | viability [12, 39] 107% | viability [12, 40] 101% | viability [12, 41] 106% | viability [12, 42] 125% | viability [12, 43] 102% | viability [12, 45] 116% | viability [12, 46] 117% | viability [12, 49] 120% | viability [12, 50] 120% | z-score [8] 0.56
1.67: fold change [5, 18]
8840: cell count [5, 20]
2.12: SSMD [6]
6880: cell count [6]
8110: cell count [5, 19]

C[C@@H](N)C1CCC(C(=O)Nc2ccncc2)CC1 (stereo partly drawn)
active: viability [12, 23] 93.5% | viability [12, 24] 93.7% | viability [12, 27] 96.3% | viability [12, 28] 92.8% | viability [12, 31] 99.1% | viability [12, 32] 96.4% | viability [12, 35] 89.2% | viability [12, 39] 96.5% | viability [12, 43] 99.7% | viability [12, 44] 97.9% | viability [12, 51] 94.4% | viability [12, 52] 99.6%
7180: cell count [6]
4720 and 9420: cell count [5, 19]
5470 and 10600: cell count [5, 20]
inactive: parasite load remaining [13] 75.2% | remaining activity [4] 114% | outcome [10] | outcome [11] | outcome [9] | fold change [5, 17] 0.864 and 0.892 | plate-normalised HSF1 focus index [6] 1.19 | viability [12, 21] 112% | viability [12, 22] 113% | viability [12, 25] 112% | viability [12, 26] 109% | viability [12, 29] 115% | viability [12, 30] 112% | viability [12, 33] 106% | viability [12, 34] 112% | viability [12, 36] 102% | viability [12, 37] 113% | viability [12, 38] 107% | viability [12, 40] 102% | viability [12, 41] 106% | viability [12, 42] 120% | viability [12, 45] 117% | viability [12, 46] 113% | viability [12, 47] 106% | viability [12, 48] 102% | viability [12, 49] 110% | viability [12, 50] 107% | z-score [8] -0.445
142%: viability [13]
3.4: SSMD [6]
0.978 and 1.24: fold change [5, 18]

Oc1cc(O)cc(/C=C/c2ccc(O)c(O)c2)c1
8350 and 2810: cell count [5, 20]
9320 and 2290 and 7210: cell count [5, 19]
inactive: period change [1] -0.07 h | survival [14] 27.6 | inhibition [2] -6% | fluorescence ratio (interference) [3] 0.9 | remaining activity [4] 112% | outcome [10] | outcome [9] | fold change [5, 17] 1.12 and 0.813 and 0.863 | fold fluorescence [15] 4.54 [at 204.7 µM] | outcome [7] | z-score [8] -1.24 and -0.7
0.772 and 1.12 and 0.797: fold change [5, 18]

Cc1ccc(NC(=O)c2cccc(N(C)C)c2)cc1NC(=O)c1ccc(O)cc1
inactive: survival [14] 103 | remaining activity [4] 115% | outcome [9] | fold change [5, 17] 1.11 and 0.903 and 0.921 | fold fluorescence [15] 3.78 [at 128.4 µM] | z-score ([16]; MELAS cybrid survival, CellTiter-Glo 48 h, stronger effect = higher value) -0.437 | z-score [8] 1.09
2990 and 8110 and 7940: cell count [5, 19]
0.888 and 0.797 and 0.511: fold change [5, 18]
active: AC50 [10] 662 nM | AC50 [11] 3320 nM
0.706: z-score ([16]; Rieske KO mouse fibroblast survival, CellTiter-Glo 72 h)
2700 and 8980 and 8620: cell count [5, 20]

CN(CCOc1ccc(-c2ccc3c(c2)OCO3)cc1C(C)(C)C)CC(=O)O
7520: cell count [5, 19]
inactive: remaining activity [4] 102% | outcome [9] | fold change [5, 17] 0.865 | z-score [8] -0.035
8690: cell count [5, 20]
1.03: fold change [5, 18]
